38 compounds from PubChem BioAssay (Tox21) can be followed below.

Records with an inconclusive call do not appear. Calls of active or inactive are those of the source. Calls follow the shape of the dose curve; as a rule, active = well fitted curve in the direction sought with a large enough effect in the repeat runs; inconclusive = weak or mixed curves; inactive = no such curve, though single readings can be large; an effect the other way counts as inactive or inconclusive.
% is scaled to controls: 0 for no effect and ±100 for the full control effect.
Also: nearly all actives have a fitted effect of over 50% in size.

The first assay can be described thus: qHTS RealTime-Glo MT Cell Viability Assay in HepG2 cells - 24 hour (AID 1224867). The following applies: RealTime-Glo luminescence; series mostly up to 76.8 µM; activity change, negative = cytotoxicity: at the top concentration. In short, it runs like this: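 HepG2 cells (600/well) were dispensed with RealTime-Glo reagents, incubated 5 h at 37 °C, then treated with compounds in DMSO for up to 40 h. Nonlytic NanoLuc luminescence reflecting viable cells was read at each stated time point.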
For orientation: qHTS replaces the single test concentration by a dilution series.
On to `CC(=O)Nc1ccc(C)cc1`, for which the “activity change, negative = cytotoxicity” value is 0.112% (inactive).

As for `CCC1COC(=O)O1` (stereo not given), the “activity change, negative = cytotoxicity” value is 3.18% (inactive).

As for `C[CH2][Ge]([Cl])([CH2]C)[CH2]C`, the “activity change, negative = cytotoxicity” value is -5.26% (inactive).

Turning to `Cc1cccc(Nc2ccncc2S(=O)(=O)NC(=O)NC(C)C)c1`, the “activity change, negative = cytotoxicity” value was 3.55% [at 35.3 µM] (inactive).

`Oc1ccccc1Cc1ccccc1O`: the “activity change, negative = cytotoxicity” value was -13.1% (inactive).

For the compound `CCCCCN(CCCOC)C(=O)C(CCC(=O)O)NC(=O)c1ccc(Cl)c(Cl)c1` (stereo not given), the “activity change, negative = cytotoxicity” value is 4.72% [at 35.3 µM] (inactive).

For `NS(=O)(=O)c1ccccc1OC(F)(F)F`, the “activity change, negative = cytotoxicity” value is 0.596% (inactive).

Turning to `CC(=O)OCCCc1ccccc1`, the “activity change, negative = cytotoxicity” value is 0.867% (inactive).

For `CN[C@@H]1[C@@H](O)[C@@H](O[C@@H]2[C@H](O)[C@H](O[C@H]3OC(CN)=CC[C@H]3N)[C@@H](N)C[C@H]2N)OCC1(C)O` (stereo not given in full), the “activity change, negative = cytotoxicity” value is -0.106% [at 35.3 µM] (inactive).

Turning to `CCC(C)(C)C1CCC(=O)CC1`, the “activity change, negative = cytotoxicity” value was 1.91% (inactive).

For the compound `Cc1ccccc1C`, the “activity change, negative = cytotoxicity” value was 3% (inactive).

For `NC(=O)NNC(N)=O`, the “activity change, negative = cytotoxicity” value is 1.79% (inactive).

Turning to `CCCCCCCCCCCCCCCC(=O)NCCO`, the “activity change, negative = cytotoxicity” value is 1.31% [at 35.3 µM] (inactive).

Take `O=C(O)c1ccc(OCCN2CCCCC2)cc1`: the “activity change, negative = cytotoxicity” value is 0.624% [at 35.3 µM] (inactive).

On to `C=CCOc1c(Br)cc(Br)cc1Br`, for which the “activity change, negative = cytotoxicity” value is -6.07% (inactive).

For `O=CN1CCOCC1`, the “activity change, negative = cytotoxicity” value was 0.826% (inactive).

With `CCCCCCCCOC(C)=O`, the “activity change, negative = cytotoxicity” value is 0.0789% (inactive).

As for `CC(C)COC(=O)COc1ccc(Cl)cc1Cl`, the “activity change, negative = cytotoxicity” value is 0.449% (inactive).

With `CCCCC(C)C(=O)O` (stereo not given), the “activity change, negative = cytotoxicity” value was 1.2% (inactive).

On to `CCCCCCCCCCCCCCCCI`, for which the activity change, negative = cytotoxicity was -1.23% [at 15.8 µM] (inactive).

As to `COc1ccc(NS(=O)(=O)c2ccc(N)cc2)nn1`, the “activity change, negative = cytotoxicity” value was 5.54% [at 35.3 µM] (inactive).

In the case of `O=c1[nH]c(=O)c2ccccc2o1`, the “activity change, negative = cytotoxicity” value is 2.59% [at 35.3 µM] (inactive).

Turning to `CNCc1ccccc1`, the “activity change, negative = cytotoxicity” value was -2.14% [at 35.3 µM] (inactive).

On to `O=C(COCCOCCOCC(=O)Nc1c(I)cc(I)c(C(=O)O)c1I)Nc1c(I)cc(I)c(C(=O)O)c1I`, for which the “activity change, negative = cytotoxicity” value was 0.0774% [at 35.3 µM] (inactive).

As for `CCCCCCCCCCC`, the “activity change, negative = cytotoxicity” value is 0.272% (inactive).

Regarding `C=CCOc1c(Br)cc(C(C)(C)c2cc(Br)c(OCC=C)c(Br)c2)cc1Br`, the “activity change, negative = cytotoxicity” value is 5.31% [at 35.3 µM] (inactive).

On to `O=C(O)/C=C/c1ccccc1`, for which the “activity change, negative = cytotoxicity” value was 3.35% (inactive).

With `C[C@H](CCC(=O)NCC(=O)O)[C@H]1CC[C@H]2[C@@H]3[C@H](O)C[C@@H]4C[C@H](O)CC[C@]4(C)[C@H]3C[C@H](O)[C@]12C`, the “activity change, negative = cytotoxicity” value is 0.699% (inactive).

As to `CCCOC(=O)CCCCC(=O)OCCC`, the “activity change, negative = cytotoxicity” value is 1.38% (inactive).

Regarding `CN(C)CCOCCN(C)CCO`, the “activity change, negative = cytotoxicity” value is -0.0903% (inactive).

As for `CC(C)SCc1ccco1`, the “activity change, negative = cytotoxicity” value is -1.42% [at 35.3 µM] (inactive).

Regarding `CCNC(=O)NCCCOc1cccc(CN2CCCCC2)c1`, the “activity change, negative = cytotoxicity” value was 0.0679% [at 35.3 µM] (inactive).

As for `COc1cc(C=O)ccc1OC(=O)C(C)C`, the “activity change, negative = cytotoxicity” value was 0.0373% (inactive).

`O=C(Oc1ccccc1C(=O)O)c1ccccc1O`: the “activity change, negative = cytotoxicity” value is 5.9% [at 35.3 µM] (inactive).

`CCCCCCCCCCCCCCCCCCN(C)C`: the “activity change, negative = cytotoxicity” value is -5.37% [at 35.3 µM] (inactive).

For the compound `O=C(O)CCNC(=O)c1ccccc1`, the “activity change, negative = cytotoxicity” value is 0.678% [at 35.3 µM] (inactive).

As to `CC(=O)Nc1ncc([N+](=O)[O-])s1`, the “activity change, negative = cytotoxicity” value was 1.79% [at 35.3 µM] (inactive).

Take `COc1cccc2sc(N)nc12`: the “activity change, negative = cytotoxicity” value is -2.96% (inactive).

A short description of the next assay: qHTS RealTime-Glo MT Cell Viability Assay in HEK293 cells - 32 hour (AID 1224868). Also: potency is read from the fitted curve at half-maximal effect. As to activity change, negative = cytotoxic: top concentration of the series differs between compounds. The following applies: RealTime-Glo luminescence; series mostly up to 76.8 µM; activity change, negative = cytotoxic: at the top concentration. In short, it runs like this: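 HEK293 cells seeded with NanoLuc/prosubstrate reagent, rested 5 h at 37 C, then dosed and kept at 37 C up to 40 h. Nonlytic real-time luminescence from viable cells read at 0, 8, 16, 24, 32 and 40 h.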
With `CC(=O)Nc1ccc(C)cc1`, the “activity change, negative = cytotoxic” value is -9.75% (inactive).

Turning to `CCC1COC(=O)O1` (stereo not given), the “activity change, negative = cytotoxic” value was 1.32% (inactive).

On to `C[CH2][Ge]([Cl])([CH2]C)[CH2]C`, for which the “activity change, negative = cytotoxic” value is -0.269% (inactive).

Take `Cc1cccc(Nc2ccncc2S(=O)(=O)NC(=O)NC(C)C)c1`: the “activity change, negative = cytotoxic” value was -0.883% [at 35.3 µM] (inactive).

As to `CCCCCN(CCCOC)C(=O)C(CCC(=O)O)NC(=O)c1ccc(Cl)c(Cl)c1` (stereo not given), the “activity change, negative = cytotoxic” value was 1.77% [at 35.3 µM] (inactive).

With `NS(=O)(=O)c1ccccc1OC(F)(F)F`, the “activity change, negative = cytotoxic” value was 14% (inactive).

Regarding `CC(=O)OCCCc1ccccc1`, the “activity change, negative = cytotoxic” value was 2.74% (inactive).

For `CN[C@@H]1[C@@H](O)[C@@H](O[C@@H]2[C@H](O)[C@H](O[C@H]3OC(CN)=CC[C@H]3N)[C@@H](N)C[C@H]2N)OCC1(C)O` (stereo not given in full), the “activity change, negative = cytotoxic” value is -1.78% [at 35.3 µM] (inactive).

Take `CCC(C)(C)C1CCC(=O)CC1`: the “activity change, negative = cytotoxic” value was 5.95% (inactive).

For `Cc1ccccc1C`, the “activity change, negative = cytotoxic” value is 14.4% (inactive).

For the compound `NC(=O)NNC(N)=O`, the “activity change, negative = cytotoxic” value was 15.9% (inactive).

As for `CCCCCCCCCCCCCCCC(=O)NCCO`, the “activity change, negative = cytotoxic” value was -3.78% [at 35.3 µM] (inactive).

Turning to `O=C(O)c1ccc(OCCN2CCCCC2)cc1`, the “activity change, negative = cytotoxic” value was 7.54% [at 35.3 µM] (inactive).

As for `C=CCOc1c(Br)cc(Br)cc1Br`, the “activity change, negative = cytotoxic” value is 3.22% (inactive).

As to `O=CN1CCOCC1`, the “activity change, negative = cytotoxic” value is 8.52% (inactive).

`CCCCCCCCOC(C)=O`: the “activity change, negative = cytotoxic” value was 10.4% (inactive).

With `CC(C)COC(=O)COc1ccc(Cl)cc1Cl`, the “activity change, negative = cytotoxic” value was 9.35% (inactive).

With `CCCCC(C)C(=O)O` (stereo not given), the “activity change, negative = cytotoxic” value was -6.94% (inactive).

`CCCCCCCCCCCCCCCCI`: the activity change, negative = cytotoxic is -10.5% [at 15.8 µM] (inactive).

On to `COc1ccc(NS(=O)(=O)c2ccc(N)cc2)nn1`, for which the “activity change, negative = cytotoxic” value was 6.69% [at 35.3 µM] (inactive).

Take `O=c1[nH]c(=O)c2ccccc2o1`: the “activity change, negative = cytotoxic” value is -0.696% [at 35.3 µM] (inactive).

Take `CNCc1ccccc1`: the “activity change, negative = cytotoxic” value is 1.24% [at 35.3 µM] (inactive).

In the case of `O=C(COCCOCCOCC(=O)Nc1c(I)cc(I)c(C(=O)O)c1I)Nc1c(I)cc(I)c(C(=O)O)c1I`, the “activity change, negative = cytotoxic” value is 3.8% [at 35.3 µM] (inactive).

`CCCCCCCCCCC`: the “activity change, negative = cytotoxic” value is 0.614% (inactive).

Regarding `C=CCOc1c(Br)cc(C(C)(C)c2cc(Br)c(OCC=C)c(Br)c2)cc1Br`, the “activity change, negative = cytotoxic” value is 18.9% [at 35.3 µM] (inactive).

Regarding `O=C(O)/C=C/c1ccccc1`, the “activity change, negative = cytotoxic” value is -2.79% (inactive).

Turning to `C[C@H](CCC(=O)NCC(=O)O)[C@H]1CC[C@H]2[C@@H]3[C@H](O)C[C@@H]4C[C@H](O)CC[C@]4(C)[C@H]3C[C@H](O)[C@]12C`, the Potency is 9.49 µM (active).

With `CCCOC(=O)CCCCC(=O)OCCC`, the “activity change, negative = cytotoxic” value is -2.43% (inactive).

Consider `CN(C)CCOCCN(C)CCO`, for which the “activity change, negative = cytotoxic” value was -11.1% (inactive).

For `CC(C)SCc1ccco1`, the “activity change, negative = cytotoxic” value is 3.86% [at 35.3 µM] (inactive).

Turning to `CCNC(=O)NCCCOc1cccc(CN2CCCCC2)c1`, the “activity change, negative = cytotoxic” value was -6.3% [at 35.3 µM] (inactive).

For the compound `COc1cc(C=O)ccc1OC(=O)C(C)C`, the “activity change, negative = cytotoxic” value was -1.61% (inactive).

Take `O=C(Oc1ccccc1C(=O)O)c1ccccc1O`: the “activity change, negative = cytotoxic” value is -1.81% [at 35.3 µM] (inactive).

`CCCCCCCCCCCCCCCCCCN(C)C`: the “activity change, negative = cytotoxic” value is 0.279% [at 35.3 µM] (inactive).

Take `O=C(O)CCNC(=O)c1ccccc1`: the “activity change, negative = cytotoxic” value was -3.97% [at 35.3 µM] (inactive).

Regarding `CC(=O)Nc1ncc([N+](=O)[O-])s1`, the “activity change, negative = cytotoxic” value was 2.74% [at 35.3 µM] (inactive).

On to `COc1cccc2sc(N)nc12`, for which the “activity change, negative = cytotoxic” value was -11.8% (inactive).
